Inconclusive results are not listed. The source made the active and inactive calls. The call rests on the fitted dose curve.
Test: qHTS Assay for Lipid Storage Modulators (AID 1519); on activity change, negative = inhibition: on the % scale 0 is the no-effect control and ±100 the full control effect
Details: Drosophila S3 cells, BODIPY lipid droplet/cell ratio, laser cytometry, cells loaded with oleic acid
Description: NIH Molecular Libraries Probe Production Centers Network [MLPCN]
NIH Chemical Genomics Center [NCGC]
Assay Submitter (PI): Beller, Mathias; Max-Planck-Institut fur Biophysikalische Chemie
NCGC Assay Overview: Storing lipids as a reservoir for energy or the anabolism of elementary metabolites is a common feature of probably all cells and is conserved from bacteria to humans. The universal cellular lipid storage organelle is the so-called lipid storage droplet (LD). Although ubiquitous, LDs share a simple structure composed of a hydrophobic core that harbors the storage lipids, which is shielded by a droplet-specific phospholipid monolayer to which proteins are attached. The current model of LD biogenesis involves an incorporation of the lipid core into the membrane leaflets of the endoplasmic reticulum (ER) followed by a subsequent budding-like maturation of a LD, which ultimately pinches off. Once released, LD volume can increase by localized lipogenesis or fusion of existing droplets. Storage lipids are re-mobilized enzymatically by lipase activity. Lipase regulation in the adipocyte is heavily studied and involves multiple components including catecholamine signaling, the LD-associated proteins Perilipin and comparative gene identification-58 (CGI-58) and at least two lipases named hormone sensitive lipase (HSL) and adipocyte triglyceride lipase (ATGL). LD regulation outside of the adipocyte is poorly understood and only few components are known. However, there is an urgent need to learn more about ectopic fat depots as mislocalized storage of lipids, for example in the liver or muscle, is an eminent health problem associated with insulin resistance or the metabolic syndrome. We developed a laser-scanning cytometer assay to enable 1,536-well screening and combined the results of the small molecules screen with an RNAi database based on lipid storage.
NCGC Assay Protocol Summary:
We dispensed 4 uL of cells at 1.25 x 10^6 cells/mL into LoBase Aurora COC 1,536-well plates (black walled, clear bottom) with a bottle-valve solenoid-based dispenser (Aurora) to obtain 5,000 cells/well. Triacsin C (Sigma-Aldrich T-4540), an inhibitor of long-chain fatty acyl CoA synthetase that blocks synthesis of triglycerides, was used as a positive control for lipid under-storage. A total of 23 nL of compound solution of different concentrations were transferred to the assay plates using a Kalypsys pin tool equipped with a 1,536-pin array containing 10-nL slotted pins (FP1S10, 0.457-mm diameter, 50.8 mm long; V&P Scientific). One microliter of oleic acid (400 uM) was added, and the plate was lidded with stainless steel rubber gasket lined lids containing pinholes. […] Fluorescence was detected by excitation of the fluorophores with a 488-nm laser on an Acumen Explorer (TTP Lab Tech). The total intensity in channel 1 (500-530 nm) reflected lipid droplet accumulation. […] The ratio of the total intensity in PMT channel 1 over total intensity of channel 3 was also calculated. Percent activity was computed relative to an internal control (100% inhibited lipid droplet deposition due to the presence of 20 uM Triacsin C), which was added to 32 wells/plate.

[1] = measured here: cell count channel max response
[2] = measured here: lipid channel max response

**Q.** Which activity change, negative = inhibition (at 25.7 µM (top of the series)) does the source give for `CC(=O)N[C@@H]1CCSC1=O` here?
**A.** 1.07% (inactive)

**Q.** What about the max response [1] of the same molecule?
**A.** -9.82%

**Q.** And the max response [2]?
**A.** -4.81%

**Q.** What does the source list for `CN1[C@@H]2CC[C@H]1CC(O)C2` (some centres not stated)?
**A.** activity change, negative = inhibition (at 25.7 µM (top of the series)): -5.91% (inactive); max response [1]: -19.1%; max response [2]: -25.1%

**Q.** Which results are given for `Clc1ccc([C@@H](OCCN2CCCCC2)c2ccccc2)cc1`?
**A.** activity change, negative = inhibition (at 25.7 µM (top of the series)): -2.71% (inactive); max response [1]: -5.28%; max response [2]: -7.74%

**Q.** What does the source list for `CC[C@]1(c2cccc(O)c2)CCCCN(C)C1`?
**A.** activity change, negative = inhibition (at 25.7 µM (top of the series)): -0.585% (inactive); max response [1]: -13.2%; max response [2]: -11.2%

**Q.** With `O=C(Nc1cccc(F)c1)N1CC2(CCN(C(=O)Oc3ccccc3)CC2)C1` as the molecule, how does the activity change, negative = inhibition (at 57.5 µM (top of the series)) read?
**A.** 5.68% (inactive)

**Q.** And the max response [1]?
**A.** -9.16%

**Q.** And the max response [2]?
**A.** -1.47%

**Q.** Which results are given for `S=C=NCc1ccccc1`?
**A.** activity change, negative = inhibition (at 57.5 µM (top of the series)): 4.36% (inactive); max response [1]: -6.33%; max response [2]: 0.435%

**Q.** Which results are given for `CC1/C=C/C=C/CC/C=C/C=C/C=C/C=C/C(OC2OC(C)C(O)C(N)C2O)CC2O[C@](O)(CC(O)C(O)CCC(O)CC(O)CC(O)CC(=O)OC(C)C(C)C1O)CC(O)C2C(=O)O` (some centres not stated)?
**A.** activity change, negative = inhibition (at 57.5 µM (top of the series)): 9.08% (inactive); max response [1]: 17%; max response [2]: 32%

**Q.** For `C=C[C@H]1CN2CC[C@H]1C[C@H]2c1[nH]c2ccccc2c1CCO`, which activity change, negative = inhibition (at 57.5 µM (top of the series)) is on record?
**A.** 2.01% (inactive)

**Q.** What about the max response [1] of the same molecule?
**A.** -5.69%

**Q.** What about the max response [2] of the same molecule?
**A.** -2.67%

**Q.** For `CC1CC[C@@]2(NC1)O[C@@H]1C[C@H]3C4CC=C5C[C@@H](O)CC[C@]5(C)C4CC[C@]3(C)[C@H]1[C@@H]2C` (some centres not stated), which activity change, negative = inhibition (at 57.5 µM (top of the series)) is on record?
**A.** 7.46% (inactive)

**Q.** And the max response [1]?
**A.** -0.557%

**Q.** What about the max response [2] of the same molecule?
**A.** 6.71%

**Q.** With `COC1C(O)C(C)O[C@H](OC2CC[C@@]3(C=O)C4CC[C@]5(C)C(C6=CC(=O)OC6)CC[C@@]5(O)C4CC[C@@H]3C2)C1O` (some centres not stated) as the molecule, how does the activity change, negative = inhibition (at 57.5 µM (top of the series)) read?
**A.** 3.31% (inactive)

**Q.** And the max response [1]?
**A.** 21.5%

**Q.** And the max response [2]?
**A.** 24.5%

**Q.** With `CC1CC[C@]2(NC1)OC1CC3C4CC=C5CC(O)CC[C@@]5(C)C4CC[C@]3(C)C1C2C` (some centres not stated) as the molecule, how does the activity change, negative = inhibition (at 57.5 µM (top of the series)) read?
**A.** 2.46% (inactive)

**Q.** And the max response [1]?
**A.** 14.9%

**Q.** And the max response [2]?
**A.** 22.2%

**Q.** Which results are given for `CC(C)(C#N)O[C@H]1OC(CO)C(O)C(O)C1O` (some centres not stated)?
**A.** activity change, negative = inhibition (at 57.5 µM (top of the series)): 4.98% (inactive); max response [1]: 13.6%; max response [2]: 22.9%

**Q.** For `CN1[C@@H]2CC(OC(=O)[C@H](CO)c3ccccc3)C[C@@H]1[C@H]1O[C@H]12` (some centres not stated), which activity change, negative = inhibition (at 57.5 µM (top of the series)) is on record?
**A.** 4.98% (inactive)

**Q.** And the max response [1]?
**A.** -8.42%

**Q.** And the max response [2]?
**A.** -4.12%

**Q.** Which results are given for `CN1CC[C@@]2(CCCN(C(=O)Oc3ccccc3)C2)C1`?
**A.** activity change, negative = inhibition (at 57.5 µM (top of the series)): 2.41% (inactive); max response [1]: 16.8%; max response [2]: 22%

— PubChem BioAssay (NCATS)
